# From PubChem BioAssay
# What was measured:
# [1] = target: Tumor necrosis factor receptor superfamily member 10B (Homo sapiens) (UniProt O14763); test: caspase-8 TRAIL sensitization, hit retest, confirmation, cell-based, NB7+caspase-8, with/without TRAIL, luminescence panel (AID 651596); details: NB7 neuroblastoma + caspase-8, TRAIL sensitization, luminescence viability, with TRAIL, mean of runs, at 10 µM, stronger effect = higher value
# [2] = as above; details: NB7 neuroblastoma + caspase-8, without TRAIL, luminescence viability, without TRAIL, mean of runs, at 10 µM
# Chain of Tumor necrosis factor receptor superfamily member 10B (Homo sapiens) (O14763 whole entry, looked up): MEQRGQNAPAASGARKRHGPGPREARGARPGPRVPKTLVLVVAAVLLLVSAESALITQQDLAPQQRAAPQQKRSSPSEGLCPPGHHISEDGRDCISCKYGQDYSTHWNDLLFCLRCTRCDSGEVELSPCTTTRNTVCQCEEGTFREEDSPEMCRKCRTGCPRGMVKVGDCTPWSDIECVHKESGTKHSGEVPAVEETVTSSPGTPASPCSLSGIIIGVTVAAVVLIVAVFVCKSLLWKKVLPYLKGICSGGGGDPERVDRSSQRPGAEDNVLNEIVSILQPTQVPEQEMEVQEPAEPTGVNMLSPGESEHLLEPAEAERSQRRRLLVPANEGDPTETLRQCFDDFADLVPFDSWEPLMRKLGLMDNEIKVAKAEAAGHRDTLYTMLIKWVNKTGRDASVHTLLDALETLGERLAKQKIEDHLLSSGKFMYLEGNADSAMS
SMILES,activity [1],activity [2]
Cc1cc(-c2ccccc2)nc(N/N=C/c2ccccc2)n1,61.6%,50.3%
Fc1cccc(/C=N/Nc2nncc3ccccc23)c1,79.5%,78.8%
Cc1nc2sc(-c3ccccc3)cc2c(=O)n1N,59.7%,44.8%
c1ccc(-c2ccc(-c3nc(-c4ccccn4)no3)cc2)cc1,94%,93.2%
Cc1c(Cl)cccc1Nc1nc(N)nc(CSc2ncccn2)n1,91.8%,92.3%
COc1ccccc1Nc1nc(N)nc(CCl)n1,98.8%,96.4%
CCOC(=O)COc1ccc(-c2nnc(-c3ccccc3)o2)cc1,43.2%,33.8%
Cc1ccc(O)c(-c2cc(-c3ccc(F)cc3)no2)c1,71.2%,57.8%
C=CCOc1cccc(/C=C/c2nc3ccccc3c(=O)[nH]2)c1,66.8%,64.8%
Cc1nn(-c2ccccc2)c(Cl)c1/C=N/NC(=O)c1ccn[nH]1,79.8%,71.3%
Cc1cccc(-c2nc3cc(NC(=O)C4CCCO4)ccc3o2)c1 (configuration not stated),66.7%,64.7%
Cc1ccc(NC(=O)c2ccc(CSc3nnnn3C)cc2)cc1,44.9%,37.7%
CCc1cc2c(=O)[nH]c(-c3ccccn3)nc2s1,35.9%,41%
CCOC(=O)CNC(=O)CSc1nnc(NC(=O)c2ccc(C)cc2)s1,94.5%,92.5%
O=C(CSc1nnc(-c2ccc(O)cc2)o1)Nc1cccc(O)c1,50.6%,55.7%
Cc1ccc(-n2nnc(-c3nccn3C)n2)cc1,74.7%,77.1%
Cc1cccc(-c2noc(-c3ccc4c(c3)OCO4)n2)c1,64.6%,60.1%
CCc1ccc(-c2cn3nc(C)c(C)nc3n2)cc1,75.3%,63.9%
COc1ccc(/C=N/Nc2cc(OC)ncn2)cc1,53.9%,40.8%
CC(C)Nc1ncnc2c1cnn2-c1ccc(Cl)cc1,60.6%,67.4%
CNC[C@@H](CC1CCCCC1)NC[C@H](CC(C)C)NCCc1cccc(C(F)(F)F)c1,99.4%,99.7%
CCOc1ccc(Nc2nc(N)nc(CCl)n2)cc1,99.5%,99.3%
O=C(/C=C/Nc1ccccc1)c1ccccc1,63.1%,44.8%

SMILES,activity [1],activity [2]
CCOc1cc(/C=C\[N+](=O)[O-])ccc1OCC(=O)Nc1ccccc1C,88.8%,91.9%
Cc1cc(-c2csc3nc[nH]c(=S)c23)cc(C)c1C,79.3%,74.9%
Cc1nc2cc(NC(=O)N3c4ccccc4CC3C)ccc2n1C (configuration not stated),71.9%,70.6%
N/C(=N\OC(=O)COc1ccc(Cl)cc1Cl)c1ccccn1,37%,52.3%
C/C(=N\NC(=O)c1ccccc1NC(=O)c1ccc(Cl)cc1)c1ccncc1,99.1%,99%
COn1c(SCc2ccc(Cl)cc2)nc2ccccc2c1=O,67%,47.9%
CCOC(=O)/C(=C/c1ccc(OC(F)F)cc1)C1=Nn2c(nnc2-c2ccc(Cl)cc2)SC1,98.8%,97.1%
O=C1CN(C(=O)Cn2ncc(Cl)c(Cl)c2=O)c2ccccc2N1,99.4%,99.5%
COc1ccccc1N1CCN(Cc2ccc(O)c3ncccc23)CC1,30.2%,76%
CCCCCCCCCCCCCCCC[N+](C)(C)CCl,96%,94.3%
COc1cc(NC(=O)c2cc3cccc(OC)c3o2)cc(C(=O)Nc2cccc(C(F)(F)F)c2)c1,36.8%,33.5%
Cc1ccc(C(=O)Nc2ccc3c(c2)OCCO3)c(Cl)c1,92.3%,90.8%
COc1ccc(-c2nc3ccccc3[nH]2)cc1,89%,90.7%
COc1ccc(C(=O)N/N=C(/C)c2cccc(NC(=O)c3ccccc3F)c2)cc1,53.5%,62.1%
O=C(CCl)N1CCN(S(=O)(=O)c2ccc3ccccc3c2)CC1,94.9%,64.7%
FC(F)(F)c1cccc(Sc2nc(-c3ccccc3)nnc2C(F)(F)F)c1,42.5%,60.4%
COc1ccc(CCNc2cc(N3CCN(C(=O)c4ccccc4F)CC3)ccc2[N+](=O)[O-])cc1OC,73.7%,64.7%
Cc1cc(C(=O)Nc2sc3c(c2C#N)CCCC3)no1,53%,52.5%
O=C(Nc1ccc2[nH]ccc2c1)c1ccc(F)cc1,89.7%,87%
C/C(=N\NC(=O)c1cccc(O)c1)c1cccc(NC(=O)c2ccc(F)cc2)c1,74.5%,77.4%
O=C(Cn1ncc(Cl)c(Cl)c1=O)c1ccc(Cl)cc1,99.7%,99.6%
COc1ccc(/C(N)=N/OC(=O)c2ccc3ccccc3c2)cc1OC,99%,98%
COc1ccc(NC(=O)c2cc3ccc(O)cc3o/c2=N\O)cc1,77.8%,77.1%
